Results filed as inconclusive are left out. Calls of active or inactive are those of the source. Rule for the calls, unless noted: active = hit-call score of the fitted dose curve at least 0.9, where 1 is the maximum; inconclusive = response in the unintended direction; inactive = score below 0.9.

The subject of test [1] is Thyroperoxidase (TPO), gene 445522. Put plainly: CCTE_Simmons_GUA_TPO: CCTE's Guaiacol Assay for Thyroperoxidase (TPO) Inhibition, Simmons Lab (AID 2283750). Summed up: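 Porcine thyroid microsomes (25 ug) in 200mM potassium phosphate, preincubated 30 s at 37C with compound (8 concentrations, 5 nM–87.5 uM) and 35mM guaiacol; 1mM H2O2 starts reaction. Absorbance change at 450nm over first 80 s; loss of signal versus DMSO, three replicates.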

The nature of test [2]: ArunA_CellTiter_hNC: Viability Assessment in the ArunA Biomedical's Oris Neural Crest (hNC) Cell Migration Assay (AID 2283752). In a few lines:
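Viability of embryonic neural crest stem cells from the H9 line is scored 72 h after dosing, with DMSO as negative control and baseline. A drop in CellTiter Aqueous One signal indicates cytotoxicity.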

Test [3] is described as follows: ArunA_CellTiter_hNP: Viability Assessment in the ArunA Biomedical's Oris Neural Crest (hNC) Cell Migration Assay (AID 2283753). In a few lines:
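H9-derived hNP1 neuroprogenitors, 60,000/well on Matrigel, cultured 16 h, then 72 h chemical exposure in test medium. Cell titer via CellTiter Aqueous One; positive-direction fit vs DMSO.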

Test [4] is described as follows: ArunA_NOG_BranchPointsPerNeurite: ArunA Biomedical's Neurite Outgrowth (NOG) Assay for Branch Points Per Neurite (AID 2283759). In a few lines: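 Automated image analysis traced neurites (processes >10 um) from valid cell bodies after Hoechst and βIII-tubulin staining. hNN cells from H9 embryonic stem cells, 48 h exposure. Fitted bidirectionally against DMSO.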
The nature of test [5]: ArunA_Migration_hNP: ArunA Biomedical's Oris Neuroprogenitor (hNP) Cell Migration Assay (AID 2283754). In a few lines:
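Human H9-derived hNP1 neuroprogenitors on Matrigel with LIF/bFGF, plated around seeding stoppers for 16 h at 37C; stoppers removed at start of 72 h chemical exposure. Calcein-AM staining, fluorescence 494/517 nm in detection zone; loss-of-signal vs DMSO; cytochalasin D control.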

A short description of test [6]: ArunA_Migration_hNC: ArunA Biomedical's Oris Neural Crest (hNC) Cell Migration Assay (AID 2283755). Summed up:
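Human H9-derived neural crest stem cells, 60,000/well on Matrigel, 16 h at 37C, then 72 h chemical exposure after seeding-stopper removal. Migration into detection zone read as calcein-AM fluorescence (ex494/em517), relative to DMSO.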

In test [7] the target is zebrafish Estrogen Receptor (ESR1), esr1 (gene 259252) (UniProt P57717). Put plainly: ATG_zfER1_XSP1: Attagene TRANS-FACTORIAL Multi-Species (XSP1) HepG2 Assay for zebrafish Estrogen Receptor (ESR1) (AID 2283772). Summed up:
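Trans-activation readout: transfected zebrafish ER-Gal4 drives a UAS reporter in human HepG2 liver cells. After 24 h compound exposure (medium containing 3 nM 6-alpha-fluorotestosterone), induced reporter transcripts were quantified by RT-PCR with capillary electrophoresis, relative to DMSO.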

Test [8] concerns zebrafish Androgen Receptor (AR), gene 100005148. Put plainly: ATG_zfAR_XSP1: Attagene TRANS-FACTORIAL Multi-Species (XSP1) HepG2 Assay for zebrafish Androgen Receptor (AR) (AID 2283771). In a few lines: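 HepG2 cells were transiently transfected with a zebrafish AR-GAL4 reporter system and partially stimulated with 3 nM 6-alpha-fluorotestosterone. Reporter mRNA was measured after 24 h dosing by RT-PCR with capillary electrophoresis, and gain-of-signal was fitted relative to DMSO.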

Test [9] in a line: Tanguay_ZF_120hpf_TR_legacy: (Legacy) Oregon State University Tanguay Lab 120 Hour Post-fertilization zebrafish Assay for Touch Response (AID 2283667). Summed up: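 Tropical 5D wild-type zebrafish embryos statically exposed to 120 hpf at 28°C, sealed and dark-covered, 0.64% DMSO final; touch response scored as present/absent by brightfield microscopy at 120 hpf. Trimethyltin chloride 5 uM positive control; dead embryos not scored.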

Test [10] is described as follows: Tanguay_ZF_120hpf_ActivityScore_legacy: (Legacy) Oregon State University Tanguay Lab 120 Hour Post-fertilization zebrafish Assay Score for Activity (AID 2283742).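 For AC50: dechorionated Tropical 5D wild-type zebrafish embryos held singly per well; static exposure from 6 hpf until 120 hpf at 28 °C.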 Summed up:
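Dechorionated Tropical 5D embryos, one per well from 6 hpf, statically exposed to 120 hpf at 28 °C in 0.64% DMSO. Mortality and malformations scored binary by brightfield microscopy; activity score combines 18 endpoints, fitted positively versus DMSO.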

A short description of test [11]: CEETOX_H295R_MTT_cell_viability: Viability Assessment in the CeeTox HT-H295R MTT Assay (AID 2283718; active = hit-call score of the fitted dose curve at least 0.9, where 1 is the maximum; inactive = score below 0.9). In a few lines:
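Human H295R adrenal cells, prestimulated 48 h with 10 uM forskolin, were exposed 48 h to chemicals in 0.1% DMSO. Viability was measured in the same wells by MTT (0.5 mg/ml, 4 h, 37 C), absorbance 570/650 nm, as percent of controls.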

Test [12] can be described thus: STM_H9_CystineISnorm_perc: Stemina devTOX quickPredict H9 human embryonic stem cell (hESC)-based Assay for Cystine (CYSS) Metabolite Biomarker, Normalized (AID 2283713; active = hit-call score of the fitted dose curve at least 0.9, where 1 is the maximum; inactive = score below 0.9). In a few lines:
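Secreted cystine was measured by UPLC-HRMS in H9 hESC medium after 72h compound exposure with 24-hourly replenishment. Values are standard-normalized areas relative to 0.1% DMSO.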

Test [13] in a line: ArunA_NOG_NucleusCount: ArunA Biomedical's Neurite Outgrowth (NOG) Assay for Nucleus Count (AID 2283756). Summed up:
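Human H9-derived differentiated neurons were exposed for 48 h right after seeding. Hoechst-stained nuclei gated by size and intensity were counted by automated high-content imaging as viable neurons. Loss of signal vs DMSO.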

Test [14] in a line: STM_H9_OrnCyssISnorm_ratio: Stemina devTOX quickPredict H9 human embryonic stem cell (hESC)-based Assay for Ornithine (ORN):Cystine (CYSS) Ratio (AID 2283714). In a few lines:
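Undifferentiated H9 hESCs exposed 72 h, media and compound replaced every 24 h; final 24-h conditioned media deproteinized and analysed by UPLC-HRMS against C13 spike-ins. Value is the internal-standard-normalized ORN/CYSS ratio versus 0.1% DMSO.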

The target of test [15] is Luciferin 4-monooxygenase (Photinus pyralis) (UniProt P08659). Put plainly: CCTE_Simmons_QuantiLum_inhib_2: CCTE's Firefly Luciferase Inhibition Assay, Simmons Lab (AID 2283767). Summed up: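 Counter-screen for nonspecific enzyme inhibition: purified firefly luciferase incubated 30 min at 37C with chemicals up to 87.5 uM final, then luminescence measured after luciferin/dATP injection; activity fitted against DMSO baseline.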

Test [16] is described as follows: ArunA_NOG_NeuriteLength: ArunA Biomedical's Neurite Outgrowth (NOG) Assay for Neurite Length (AID 2283757). In a few lines: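 Differentiated human H9-derived neurons were exposed for 48 h from seeding, then stained with Hoechst and βIII-tubulin. Automated high-content imaging gave total neurite length per valid neuron, counting processes >10 um. Loss of signal was scored versus DMSO.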

Test [17] in a line: ArunA_NOG_NeuritesPerNeuron: ArunA Biomedical's Neurite Outgrowth (NOG) Assay for Neurites Per Neuron (AID 2283758). Summed up: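 Differentiated human H9-derived neurons exposed to chemicals for 48 h from seeding, then stained with Hoechst and βIII-tubulin/DyLight 488. Automated imaging counted neurites (processes >10 um) per valid neuron; loss of signal versus DMSO scored.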

zebrafish Estrogen Receptor (ESR1), esr1 (gene 259252), sequence (P57717 whole entry, looked up, the tested form may be a part): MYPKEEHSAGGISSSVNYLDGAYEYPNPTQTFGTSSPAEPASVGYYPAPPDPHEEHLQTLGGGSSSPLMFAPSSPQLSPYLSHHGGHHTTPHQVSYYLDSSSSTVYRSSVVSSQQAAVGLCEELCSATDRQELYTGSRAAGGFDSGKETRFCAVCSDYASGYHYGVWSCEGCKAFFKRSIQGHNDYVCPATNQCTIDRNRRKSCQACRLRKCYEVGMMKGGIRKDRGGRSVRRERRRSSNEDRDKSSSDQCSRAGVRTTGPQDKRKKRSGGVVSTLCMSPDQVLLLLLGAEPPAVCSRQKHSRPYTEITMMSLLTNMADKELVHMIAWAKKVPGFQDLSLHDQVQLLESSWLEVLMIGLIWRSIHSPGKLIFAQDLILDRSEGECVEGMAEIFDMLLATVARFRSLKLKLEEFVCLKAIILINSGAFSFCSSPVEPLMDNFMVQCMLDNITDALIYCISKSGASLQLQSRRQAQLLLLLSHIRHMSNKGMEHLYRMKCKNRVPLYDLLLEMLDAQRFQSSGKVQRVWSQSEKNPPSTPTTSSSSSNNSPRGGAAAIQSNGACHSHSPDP
Luciferin 4-monooxygenase (Photinus pyralis), sequence (P08659 whole entry, looked up): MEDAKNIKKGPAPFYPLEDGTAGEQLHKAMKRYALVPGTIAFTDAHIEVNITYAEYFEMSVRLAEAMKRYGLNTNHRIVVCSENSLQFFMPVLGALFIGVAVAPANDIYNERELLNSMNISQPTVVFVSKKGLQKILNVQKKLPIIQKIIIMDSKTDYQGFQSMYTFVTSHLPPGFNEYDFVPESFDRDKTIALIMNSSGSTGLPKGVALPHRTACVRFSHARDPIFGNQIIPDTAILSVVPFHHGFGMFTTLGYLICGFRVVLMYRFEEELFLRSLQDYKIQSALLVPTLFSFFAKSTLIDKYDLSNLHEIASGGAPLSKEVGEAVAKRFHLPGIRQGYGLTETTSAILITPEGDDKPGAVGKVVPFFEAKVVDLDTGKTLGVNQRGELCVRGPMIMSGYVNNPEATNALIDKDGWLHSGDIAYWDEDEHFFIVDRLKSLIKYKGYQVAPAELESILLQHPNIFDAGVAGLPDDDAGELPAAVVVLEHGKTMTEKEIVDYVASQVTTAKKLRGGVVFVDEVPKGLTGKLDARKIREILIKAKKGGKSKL

By AC50 is commonly meant the concentration at which the activity in the assay is half-maximal. For `NNC(=O)c1ccncc1`, the AC50 in [1] was 20.7 µM (active).

For the molecule `C[C@@H](Oc1ccc(CNC(=O)c2cccnc2Oc2ccc3c(c2)OCO3)c(F)c1)C(=O)O`, in [1], the outcome was inactive.

Turning to `CCCC(CCC)C(=O)O`, the molecule was classed as inactive in test [2] and in [3]. Moreover, the AC50 in [4] was 69.6 µM (active).

Take `CCN(CC)C(=S)SSC(=S)N(CC)CC`: the AC50 is 8.19 µM (active) in test [2], 7.2 µM (active) in test [3], 0.405 µM (active) in test [5] and 8.55 µM (active) in [6]. In addition, the molecule was classed as inactive in test [7].

Turning to `Cn1cc[nH]c1=S`, the molecule was classed as inactive in test [5] and in test [6]. In [4], the AC50 was 7.98 µM (active).

Turning to `CC(C)C(=O)Nc1ccc([N+](=O)[O-])c(C(F)(F)F)c1`, the result in [8] was inactive.

For `OC(CCl)CCl`, the molecule was called inactive in [9] and in [10].

On to `OC[C@H]1O[C@@](CO)(O[C@H]2O[C@H](CO)[C@@H](O)[C@H](O)[C@H]2O)[C@@H](O)[C@@H]1O`, for which the outcome in test [9] and in [10] was inactive.

Regarding `CCOc1ccc2[nH]cc(C(=O)NCc3ccccc3)c(=O)c2n1`, the result in test [9] and in test [11] was inactive.

For `NC(N)=O`, the outcome in test [9] and in [10] was inactive.

Turning to `C[C@]12C=CC(=O)C=C1CC[C@H]1[C@@H]3C[C@@H](O)[C@](O)(C(=O)CO)[C@@]3(C)C[C@H](O)[C@@]12F`, the call in [9], in test [12] and in [11] was inactive. Also, the AC50 in test [10] is 0.00064 µM (active).

With `Cc1nccn1-c1ccc(Sc2cccc(C3(C(N)=O)CCOCC3)c2)cc1`, the molecule was called inactive in test [9] and in test [10].

Turning to `CCCCCCCCCC`, the molecule was classed as inactive in test [9], in test [12], in [10], in test [2], in test [6] and in test [13].

`c1ccc2c(c1)-c1cccc3c1c-2cc1ccccc13`: the call in test [9], in test [11] and in [10] was inactive.

On to `COCc1nnc(-c2ccc[n+]([O-])c2)n1-c1c(Cl)c(Cl)cc2[nH]c(=O)c(=O)[nH]c12`, for which the molecule was classed as inactive in test [9] and in test [10].

For `OC[C@H]1O[C@@H]2O[C@H]3[C@H](O)[C@@H](O)[C@@H](O[C@H]4[C@H](O)[C@@H](O)[C@@H](O[C@H]5[C@H](O)[C@@H](O)[C@@H](O[C@H]6[C@H](O)[C@@H](O)[C@@H](O[C@H]7[C@H](O)[C@@H](O)[C@@H](O[C@H]1[C@H](O)[C@H]2O)O[C@@H]7CO)O[C@@H]6CO)O[C@@H]5CO)O[C@@H]4CO)O[C@@H]3CO`, the call in test [9] and in test [10] was inactive.

For `O=S(=O)(O)c1ccc(N=Nc2c(O)ccc3cc(S(=O)(=O)O)ccc23)cc1`, the molecule was called inactive in test [9], in test [11] and in test [10].

Consider `NC(=O)NN=Cc1ccc([N+](=O)[O-])o1`, for which the outcome in test [9], in test [12] and in [10] was inactive. Also, the AC50 in test [14] was 2.42 µM (active).

Turning to `CCCCCCCCN(C)C`, the outcome in test [9], in test [11] and in test [10] was inactive.

For the molecule `OC(Cn1cncn1)(Cn1cncn1)c1ccc(F)cc1F`, the call in test [9], in test [12], in test [14] and in [10] was inactive.

Take `CCCOc1ccc(S(=O)(=O)N2CCN(CC)CC2)cc1-c1nc2c(CC)n(Cc3ccccn3)nc2c(=O)[nH]1`: the outcome in [9], in test [11] and in test [10] was inactive.

For the molecule `CCCCCOC(C)=O`, the result in test [9] and in test [10] was inactive.

In the case of `O=C(O)c1cccc(C(=O)O)c1`, the molecule was classed as inactive in test [9] and in test [10].

Consider `CC(C)CCCCCCOC(=O)C1CCCCC1C(=O)OCCCCCCC(C)C` (stereo unspecified), for which the result in test [9] and in test [10] was inactive.

For `CC(C)CC(C)O` (stereo unspecified), in test [10], the call was inactive.

As for `CCCCCCCC/C=C\CCCCCCCC(=O)OC[C@@H](O)[C@H]1OC[C@H](O)[C@H]1O`, the call in [9] and in test [10] was inactive.

Regarding `O=S1(=O)CCCO1`, the result in [9], in [10] and in [15] was inactive. Further, the AC50 in test [12] is 83 µM (active); in test [14], 78.2 µM (active).

As for `O=C(O)c1ccc2c(c1)nc(C(=O)NC1CCN(C3CC3)CC1)n2Cc1cc(-c2ccc(Cl)s2)on1`, the molecule was classed as inactive in test [9] and in test [10].

For `CNC(C)=O`, the molecule was classed as inactive in test [9] and in test [10].

Consider `NC(=O)N1c2ccccc2C=Cc2ccccc21`, for which, in test [9], the molecule was classed as inactive. The AC50 in [12] is 4.32 µM (active); in test [14], 4.18 µM (active); in test [10], 0.0251 µM (active).

As to `C=CN1CCCC1=O`, in test [10], the call was inactive.

Take `CCc1cccc(CC)c1N`: the molecule was called inactive in [9] and in [10].

On to `OCc1c[nH]c2ccccc12`, for which the outcome in test [11] was inactive.

With `CCOC(N)=O`, the result in test [9] and in test [10] was inactive.

Turning to `OCCOCCOCCO`, the molecule was classed as inactive in test [9] and in test [10].

For the molecule `CCCCCCCCCCCCCCO`, the molecule was called inactive in test [9], in test [11] and in test [10].

For `CC1(C)C(=O)N(Cl)C(=O)N1Cl`, the call in test [9] and in test [10] was inactive.

For the molecule `CCCCCCOC(=O)CC(CC(=O)OCCCCCC)(OC(=O)CCC)C(=O)OCCCCCC`, the molecule was called inactive in test [9] and in test [10].

With `OCCNCCO`, the molecule was called inactive in test [9], in [10] and in test [6]. Besides, the AC50 in test [12] was 22.2 µM (active); in [14], 14 µM (active); in [13], 21.3 µM (active); in [16] it was 24.8 µM (active); in [17], 20.2 µM (active); in test [4], 15.4 µM (active).

For `c1ccc2ncccc2c1`, the outcome in test [9] and in [10] was inactive.

Turning to `CC(=O)c1ccccc1`, the molecule was called inactive in [9] and in test [10].

As to `Cn1c(=O)c2[nH]cnc2n(C)c1=O`, the result in test [9], in test [12] and in [10] was inactive.
